Consider five compounds from PubChem BioAssay (NCATS).

The target in experiment [1] is Lysosomal acid glucosylceramidase (Homo sapiens) (UniProt P04062). In words: Glucocerebrosidase-p2 (AID 348; in the data active means potency below about 10 µM; further: potency means the concentration at half of the fitted maximal effect). The settings on record: purified GBA, blue fluorogenic substrate, 40 min. In a few lines: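 Normal human glucocerebrosidase (0.2 nM) with blue fluorogenic substrate (80 uM final) in citrate/phosphate pH 5.9 with 10mM sodium taurocholate, 0.01% tween-20; 40 min RT, NaOH/glycine stop; fluorescence Ex 365/Em 440; AC50 from a titration from 0.6 nM upwards.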

The nature of experiment [2]: AP1 Signaling Pathway (AID 357). Further: on the % scale 0 is the no-effect control and ±100 the full control effect. The settings on record: ME-180 AP-1-bla reporter, EGF-induced, beta-lactamase ratio, 5 h; at 7.69 µM (top of the series) unless noted. In a few lines: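 ME-180 cells with beta-lactamase reporter under AP-1 response element, stimulated with EC50 EGF; compounds tested in titration series, 5 h at 37 °C. CCF4 substrate added 2.5 h at room temperature; 460/530 nm emission ratio gave %activity and AC50.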

Experiment [3] deals with Cytochrome P450 1A2 (Homo sapiens) (UniProt P05177). As to the kind of experiment: p450-cyp1a2 (AID 410; calls by dose curve; further: potency means the concentration at half of the fitted maximal effect). The settings on record: recombinant CYP1A2, luciferin-ME demethylation, luminescence; series mostly up to 57 µM. In a few lines:
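20nM CYP1A2, 100uM Luciferin-ME (=Km), 100mM KPO4; cpd 10 min RT; +NADPH regen, 60 min RT; stop/detect 20 min; luminescence. Normalized to furafylline 57 uM = full inhibition.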

A short description of experiment [4]: NFAT Signaling Pathway (AID 444).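 Further: carbachol stimulus at about its EC50 of 1 µM final; on the % scale 0 is the no-effect control and ±100 the full control effect.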 The settings on record: Jurkat NFAT-bla M1, carbachol, beta-lactamase ratio, 5 h; at 7.69 µM (top of the series) unless noted. In a few lines:
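Jurkat cells with NFAT-driven β-lactamase reporter and co-expressed M1 receptor, stimulated with carbachol (final 1 uM, ~EC50), compound titration, 5 h at 37 °C. CCF4 loaded 1 h at RT; 460/530 nm ratio gave %activity and AC50.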

Experiment [5] can be described thus: Stat Signaling Pathway (AID 446).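 Further: ME-180 cervical cancer cells given 40 pM IL-6 alongside compound; SIE-controlled beta-lactamase reporter measured as 460/530 nm FRET emission ratio; on the % scale 0 is the no-effect control and ±100 the full control effect.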 The settings on record: ME-180 SIE beta-lactamase reporter, IL-6 stimulated, 5 h; at 7.69 µM (top of the series) unless noted. In a few lines:
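Normalization used AC90 stimulation (300 pM IL-6) and AC90 inhibition (125 nM pan-JAK inhibitor at 40 pM IL-6). The underlying signal is SIE-driven beta-lactamase in ME-180 cells after 5 h IL-6 exposure with compound.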

Experiment [6] concerns the target Glucocorticoid receptor (Homo sapiens) (UniProt P04150). In words: GR-EFC Redistribution (AID 451; calls by dose curve; further: potency means the concentration at half of the fitted maximal effect). The settings on record: CHO-K1 GR-EFC translocation, beta-gal luminescence, 2 h. The procedure, abridged: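 CHO-K1 cells expressing nuclear EA and GR-ED fragments of b-gal; compounds titrated up to 46 uM final, 2 h at 37 C. GR nuclear translocation read as complemented b-gal luminescence after 1 h RT detection.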

Experiment [7] has as its target Mitogen-activated protein kinase 10 (Mus musculus) (UniProt Q61831). In words: JNK3 AlphaScreen Assay (AID 530).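 Further: kinase came from lysate of stimulated human HepG2 cells; signal reports phosphorylation of biotinylated GST-cJun 1-79 at Ser73 with 10 µM ATP; on the % scale 0 is the no-effect control and ±100 the full control effect.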 The note with it: JNK3 lysate, c-Jun phosphorylation; series mostly up to 57.1 µM. In a few lines: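 HepG2 lysate (IL-1b/TNFa pre-activated) + biotin-GST-cJun 1-79 + anti-pSer73 cJun; cpd titration, 15 min RT; ATP 10 uM start; Tris pH 7.6, MgCl2, DTT, vanadate; beads in EDTA buffer; AlphaScreen.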
On the technique in general: In Alpha technology, singlet oxygen from a donor bead excites a nearby acceptor bead.

Experiment [8] concerns the target 3',5'-cyclic-AMP phosphodiesterase 4B (Homo sapiens) (UniProt Q07343). In words: qHTS Assay for Inhibitors of PDE-IV (AID 607; active means well fitted activation curve with a large enough effect in the main read-out, with a control signal flat, not every such curve was filed as active; further: % of control where 0% means no effect). The note with it: HEK293 ACTOne CNG channel cells, membrane potential fluorescence; series mostly up to 22.9 µM. In a few lines: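 HEK293 ACTOne cells with CNG channel (1000/well), endogenous PDE4; membrane potential dye, compounds up to 22.9 uM final. Fluorescence Ex 535/Em 590; RO 20-1724 (100 uM final) as reference.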
In general terms: qHTS replaces the single test concentration by a dilution series.

A short description of experiment [9]: qHTS Assay for Lipid Storage Modulators (AID 1519; calls by dose curve). The settings on record: Drosophila S3 cells, BODIPY lipid droplet/cell ratio, laser cytometry, cells loaded with oleic acid; for activity change, negative = inhibition: at 57.5 µM (top of the series). The procedure, abridged:
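Cells seeded at 5,000 per well were treated with compounds over a concentration series and loaded with oleic acid (400 uM, as added). Lipid droplet fluorescence (488 nm excitation, 500-530 nm channel) was read by laser-scanning cytometry and normalized to 20 uM Triacsin C.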

Experiment [10] in a line: Primary qHTS for small molecule stabilizers of the endoplasmic reticulum resident proteome: Secreted ER Calcium Modulated Protein (SERCaMP) assay (AID 1508630; active means well fitted curve in the direction sought with a large enough effect; an effect the other way counts as inactive or inconclusive; further: on the % scale 0 is the no-effect control and ±100 the full control effect). The note with it: SH-SY5Y GLuc-SERCaMP (Gaussia luciferase released on ER calcium loss) secretion, thapsigargin, luminescence; series mostly up to 38.4 µM. The procedure, abridged:
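The SH-SY5Y reporter protocol was run at 3 concentrations up to 38.3 uM (primary) or 11 concentrations (follow-up): 16 h compound, 100 nM thapsigargin for 4 h, then extracellular luciferase luminescence.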

In experiment [11] the target is Cytochrome P450 3A4 (Homo sapiens) (UniProt P08684). As to the kind of experiment: qHTS Assay for Activators of Cytochrome P450 3A4 (AID 885; active means well fitted curve in the direction sought with a large enough effect; an effect the other way counts as inactive or inconclusive; further: nearly all actives have a fitted effect of over 65% in size). The settings on record: recombinant CYP3A4, Luciferin-PPXE luminescence, 60 min; series mostly up to 57.1 µM. The procedure, abridged: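 Human CYP3A4 dealkylates Luciferin-PPXE to luciferin, which luciferase detection converts to light. Substrate was at its KM (25uM), buffer 200mM KPO4, reaction 60 min at RT.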

The nature of experiment [12]: Confirmation and Secondary Assay for Modulators of Hemoglobin Beta Chain Splicing at IVS2 654 locus (AID 910; active means well fitted curve in the direction sought with a large enough effect; an effect the other way counts as inactive or inconclusive;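 further: HeLa cells stably carrying EGFP split by mutant beta-globin IVS2-654 intron; % of control where 0% means no effect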). The note with it: HeLa EGFP-654 splicing reporter, GFP fluorescence, 48 h; series mostly up to 38.3 µM. The procedure, abridged:
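HeLa cells stably expressing EGFP interrupted by β-globin IVS2-654 intron, seeded overnight in Opti-MEM/2% FCS, then treated 2 days at 37 °C. Restored splicing read as total peak GFP intensity per well by laser scanning cytometry (488 nm excitation, 500–520 nm emission); 500 nM antisense PNA as control.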

Experiment [13] is described as follows: qHTS Assay for Identification of Small Molecule Agonists for Hypoxia Response Element Signaling Pathway (AID 914; active means well fitted activation curve with a large enough effect in the signal ratio, with a control signal flat, not every such curve was filed as active; the % refers to the signal ratio; further: % of control where 0% means no effect). The note with it: ME-180 (cervical carcinoma) HRE-bla reporter, beta-lactamase ratio, CoCl2, 17 h; activation: stronger effect = higher value. The procedure, abridged:
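Cells were plated overnight, pin-dosed with compound in a titration series, co-stimulated with EC50 CoCl2 and incubated 17 hours at 37 degrees Celsius. CCF4 substrate was then loaded, and AC50 values came from the 460nm/530nm ratio.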

Experiment [14] is described as follows: Confirmation and Secondary Assay for Modulators of Hemoglobin Beta Chain Splicing at IVS2 705 locus (AID 930; active means well fitted curve in the direction sought with a large enough effect; an effect the other way counts as inactive or inconclusive;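 further: HeLa cells stably expressing the EGFP-705 splicing reporter; GFP fluorescence per well restored by corrected splicing of the IVS2-705 intron in EGFP; % of control where 0% means no effect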). The note with it: HeLa EGFP-705 splicing reporter, GFP fluorescence, 48 h; series mostly up to 38.3 µM. The procedure, abridged:
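Splice-correction reporter: EGFP cDNA split by beta-globin intron 2 bearing the 705 mutation, stably in HeLa. Compound incubation 2 days, 37C; fluorescent objects 5-250 µm summed per well.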

The target in experiment [15] is Ubiquitin carboxyl-terminal hydrolase 1 (Homo sapiens) (UniProt O94782). In words: Inhibitors of USP1/UAF1: Pilot qHTS (AID 504865; active means well fitted curve in the direction sought with a large enough effect; an effect the other way counts as inactive or inconclusive;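 further: rhodamine fluorescence freed from ubiquitin-rhodamine substrate followed over time; top concentration of the series differs between compounds; on the % scale 0 is the no-effect control and ±100 the full control effect; nearly all actives have a fitted effect of over 35% in size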). The settings on record: purified USP1/UAF1, Ub-rhodamine cleavage fluorescence; series mostly up to 54.9 µM. In a few lines: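 In 50mM HEPES pH 7.8 containing 0.5mM EDTA, 1mM TCEP, 0.1 mg/ml BSA and 0.01% Tween-20, 1nM USP1/UAF1 is exposed to compound for 15 min, then Ub-Rho (150nM final) is added and fluorescence is read over time.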

Experiment [16] addresses Glucocorticoid receptor (Homo sapiens) (UniProt P04150). In words: GR-GFP Redistribution (AID 450;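 active means compounds whose dose series gives a full or clear partial fitted curve of increased nuclear translocation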; further: potency means the concentration at half of the fitted maximal effect). The note with it: U2OS GR-GFP nuclear translocation, laser cytometry, 2 h.
The target of experiment [17] is Cytochrome P450 3A4 (Homo sapiens) (UniProt P08684). As to the kind of experiment: qHTS Assay for Inhibitors and Substrates of Cytochrome P450 3A4 (AID 884; active means well fitted curve in the direction sought with a large enough effect; an effect the other way counts as inactive or inconclusive; further: potency means the concentration at half of the fitted maximal effect; nearly all actives have a fitted effect of over 50% in size). The note with it: recombinant CYP3A4, Luciferin-PPXE luminescence; series mostly up to 57.1 µM. The procedure, abridged:
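Luminescent readout of luciferin produced by CYP3A4 (20 nM) dealkylation of Luciferin-PPXE, 25 uM (its KM). NADPH-driven reaction ran 60 min at RT after 10 min compound preincubation; data scaled to 57 uM ketoconazole as 100% inhibition.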

Experiment [18] concerns the target Cytochrome P450 2D6 (Homo sapiens) (UniProt P10635). In words: qHTS Assay for Inhibitors and Substrates of Cytochrome P450 2D6 (AID 891; active means well fitted curve in the direction sought with a large enough effect; an effect the other way counts as inactive or inconclusive; further: potency means the concentration at half of the fitted maximal effect; nearly all actives have a fitted effect of over 60% in size). The note with it: recombinant CYP2D6, luciferin-ME EGE luminescence; series mostly up to 57.1 µM. In a few lines: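 Luminescent read-out of luciferin formed by 5 nM human CYP2D6 demethylating 30 uM Luciferin-ME EGE (Km level) over 60 min at room temperature after NADPH regeneration addition. Data normalized to full inhibition by 1.43 uM quinidine.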

The target of experiment [19] is Cytochrome P450 2C19 (Homo sapiens) (UniProt P33261). As to the kind of experiment: qHTS Assay for Inhibitors and Substrates of Cytochrome P450 2C19 (AID 899; active means well fitted curve in the direction sought with a large enough effect; an effect the other way counts as inactive or inconclusive; further: potency means the concentration at half of the fitted maximal effect; nearly all actives have a fitted effect of over 60% in size). The note with it: recombinant CYP2C19, luciferin-H EGE luminescence; series mostly up to 57.1 µM. The procedure, abridged:
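5 nM human CYP2C19 with 10uM Luciferin-H EGE (at KM) in 50mM KPO4, compound preincubated 10 min at 37C, then NADPH regeneration for 60 min at 37C. Luciferin read by luminescence after detection reagent; normalized to 57uM ketoconazole as full inhibition.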

Setting [20] is: measured here: cell count channel max response.
Setting [21] is: measured here: lipid channel max response.

Inconclusive results are not listed. Activity calls are given as the source filed them. Unless noted, the call rests on the fitted dose curve; in most records, active means well fitted curve in either direction with a large enough effect (not every such curve was filed as active); inconclusive means small, poorly fitted or top-dose-only effect, or another doubt; inactive means flat fitted curve, though single readings scatter.

Glucocorticoid receptor (Homo sapiens), sequence (P04150 whole entry, looked up, the tested form may be a part): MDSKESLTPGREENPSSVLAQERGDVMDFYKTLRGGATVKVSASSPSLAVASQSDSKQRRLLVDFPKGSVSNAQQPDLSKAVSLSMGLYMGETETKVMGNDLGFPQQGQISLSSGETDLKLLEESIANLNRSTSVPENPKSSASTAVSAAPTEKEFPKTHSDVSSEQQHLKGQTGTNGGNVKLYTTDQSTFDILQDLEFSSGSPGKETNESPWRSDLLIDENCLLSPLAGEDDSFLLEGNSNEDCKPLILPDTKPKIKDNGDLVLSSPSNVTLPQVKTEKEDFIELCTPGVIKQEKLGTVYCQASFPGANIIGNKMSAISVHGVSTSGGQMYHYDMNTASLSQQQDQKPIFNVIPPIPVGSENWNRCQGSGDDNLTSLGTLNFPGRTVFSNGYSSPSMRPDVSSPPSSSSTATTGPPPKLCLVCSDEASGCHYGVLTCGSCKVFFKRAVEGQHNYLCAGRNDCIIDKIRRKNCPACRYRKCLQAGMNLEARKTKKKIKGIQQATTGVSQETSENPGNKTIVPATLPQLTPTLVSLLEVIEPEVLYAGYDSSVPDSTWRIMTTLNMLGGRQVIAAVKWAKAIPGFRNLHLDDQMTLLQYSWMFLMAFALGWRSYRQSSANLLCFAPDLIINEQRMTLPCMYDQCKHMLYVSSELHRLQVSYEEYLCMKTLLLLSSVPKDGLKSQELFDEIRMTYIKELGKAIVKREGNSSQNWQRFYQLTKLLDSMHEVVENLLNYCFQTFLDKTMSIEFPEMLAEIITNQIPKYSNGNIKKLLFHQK
Lysosomal acid glucosylceramidase (Homo sapiens), sequence (P04062 whole entry, looked up): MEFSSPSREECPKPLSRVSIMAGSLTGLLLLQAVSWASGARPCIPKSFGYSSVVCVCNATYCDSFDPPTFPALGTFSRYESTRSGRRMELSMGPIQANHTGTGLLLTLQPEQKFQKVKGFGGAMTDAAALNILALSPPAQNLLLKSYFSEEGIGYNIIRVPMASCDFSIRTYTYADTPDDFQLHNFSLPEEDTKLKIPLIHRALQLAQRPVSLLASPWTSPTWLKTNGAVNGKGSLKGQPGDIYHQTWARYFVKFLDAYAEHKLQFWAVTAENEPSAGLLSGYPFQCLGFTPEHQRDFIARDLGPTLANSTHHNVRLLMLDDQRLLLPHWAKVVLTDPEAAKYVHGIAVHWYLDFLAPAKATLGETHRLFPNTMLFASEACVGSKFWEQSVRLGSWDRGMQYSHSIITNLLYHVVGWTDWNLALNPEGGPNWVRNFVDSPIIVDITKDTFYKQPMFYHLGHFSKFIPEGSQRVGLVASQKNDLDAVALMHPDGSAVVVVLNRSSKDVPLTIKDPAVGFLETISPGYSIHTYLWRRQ
Cytochrome P450 3A4 (Homo sapiens), sequence (P08684 whole entry, looked up): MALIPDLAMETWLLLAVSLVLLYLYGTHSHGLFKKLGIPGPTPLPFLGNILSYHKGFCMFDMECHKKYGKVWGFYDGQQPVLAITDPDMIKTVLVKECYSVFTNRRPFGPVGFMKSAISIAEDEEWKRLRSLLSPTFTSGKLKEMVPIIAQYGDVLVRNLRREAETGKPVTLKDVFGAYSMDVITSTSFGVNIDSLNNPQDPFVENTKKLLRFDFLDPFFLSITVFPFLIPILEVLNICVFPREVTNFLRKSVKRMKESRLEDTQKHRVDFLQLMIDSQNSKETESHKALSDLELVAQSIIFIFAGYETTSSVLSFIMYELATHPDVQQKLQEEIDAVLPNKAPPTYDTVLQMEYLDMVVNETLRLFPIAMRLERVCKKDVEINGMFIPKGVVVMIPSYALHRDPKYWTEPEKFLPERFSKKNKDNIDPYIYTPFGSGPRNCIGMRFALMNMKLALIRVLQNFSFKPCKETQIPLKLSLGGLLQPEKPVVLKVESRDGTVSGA
3',5'-cyclic-AMP phosphodiesterase 4B (Homo sapiens), sequence (Q07343 whole entry, looked up): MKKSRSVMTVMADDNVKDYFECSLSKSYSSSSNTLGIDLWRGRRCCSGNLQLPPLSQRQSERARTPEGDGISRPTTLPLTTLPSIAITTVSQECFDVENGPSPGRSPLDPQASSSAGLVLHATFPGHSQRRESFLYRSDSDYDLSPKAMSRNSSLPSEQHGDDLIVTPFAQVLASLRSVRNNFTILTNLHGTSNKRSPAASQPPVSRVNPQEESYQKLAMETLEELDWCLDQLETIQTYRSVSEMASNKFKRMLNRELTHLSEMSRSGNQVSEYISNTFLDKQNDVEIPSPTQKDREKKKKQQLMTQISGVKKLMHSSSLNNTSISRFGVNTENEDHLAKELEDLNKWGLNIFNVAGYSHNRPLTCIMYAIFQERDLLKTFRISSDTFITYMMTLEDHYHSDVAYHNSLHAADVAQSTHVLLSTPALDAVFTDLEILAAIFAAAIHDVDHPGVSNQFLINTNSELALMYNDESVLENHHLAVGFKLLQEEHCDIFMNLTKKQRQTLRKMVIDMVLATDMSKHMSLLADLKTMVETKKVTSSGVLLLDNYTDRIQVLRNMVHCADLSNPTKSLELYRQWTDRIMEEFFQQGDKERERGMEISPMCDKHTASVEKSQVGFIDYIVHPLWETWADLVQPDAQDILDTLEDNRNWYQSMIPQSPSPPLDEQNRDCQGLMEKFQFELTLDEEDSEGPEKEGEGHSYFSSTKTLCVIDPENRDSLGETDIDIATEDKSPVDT
Cytochrome P450 1A2 (Homo sapiens), sequence (P05177 whole entry, looked up): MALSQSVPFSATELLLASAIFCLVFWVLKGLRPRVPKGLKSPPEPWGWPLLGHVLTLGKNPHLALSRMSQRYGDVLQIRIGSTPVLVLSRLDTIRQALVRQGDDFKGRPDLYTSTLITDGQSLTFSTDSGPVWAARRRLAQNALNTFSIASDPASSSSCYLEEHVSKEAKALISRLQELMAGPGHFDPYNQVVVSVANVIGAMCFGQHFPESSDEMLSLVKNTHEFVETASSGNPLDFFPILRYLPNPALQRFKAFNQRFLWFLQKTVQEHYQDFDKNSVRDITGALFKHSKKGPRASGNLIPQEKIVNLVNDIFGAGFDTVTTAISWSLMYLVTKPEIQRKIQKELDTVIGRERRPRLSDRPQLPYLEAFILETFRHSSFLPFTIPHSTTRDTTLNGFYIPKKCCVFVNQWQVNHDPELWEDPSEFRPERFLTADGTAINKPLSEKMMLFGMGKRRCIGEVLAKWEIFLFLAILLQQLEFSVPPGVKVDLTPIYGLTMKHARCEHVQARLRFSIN
Cytochrome P450 2C19 (Homo sapiens), sequence (P33261 whole entry, looked up): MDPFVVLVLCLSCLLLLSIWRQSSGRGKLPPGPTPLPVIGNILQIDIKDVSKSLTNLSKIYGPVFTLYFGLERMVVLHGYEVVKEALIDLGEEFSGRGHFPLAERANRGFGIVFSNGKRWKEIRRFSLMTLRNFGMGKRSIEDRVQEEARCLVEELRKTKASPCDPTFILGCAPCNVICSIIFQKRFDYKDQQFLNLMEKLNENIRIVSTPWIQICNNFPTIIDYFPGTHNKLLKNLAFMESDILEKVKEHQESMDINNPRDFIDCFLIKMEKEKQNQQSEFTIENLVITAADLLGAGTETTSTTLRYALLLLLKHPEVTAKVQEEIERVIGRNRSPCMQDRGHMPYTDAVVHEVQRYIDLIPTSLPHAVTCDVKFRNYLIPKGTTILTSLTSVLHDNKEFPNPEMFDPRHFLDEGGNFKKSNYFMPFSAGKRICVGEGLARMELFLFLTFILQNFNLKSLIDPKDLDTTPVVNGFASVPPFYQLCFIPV
Cytochrome P450 2D6 (Homo sapiens), sequence (P10635 whole entry, looked up): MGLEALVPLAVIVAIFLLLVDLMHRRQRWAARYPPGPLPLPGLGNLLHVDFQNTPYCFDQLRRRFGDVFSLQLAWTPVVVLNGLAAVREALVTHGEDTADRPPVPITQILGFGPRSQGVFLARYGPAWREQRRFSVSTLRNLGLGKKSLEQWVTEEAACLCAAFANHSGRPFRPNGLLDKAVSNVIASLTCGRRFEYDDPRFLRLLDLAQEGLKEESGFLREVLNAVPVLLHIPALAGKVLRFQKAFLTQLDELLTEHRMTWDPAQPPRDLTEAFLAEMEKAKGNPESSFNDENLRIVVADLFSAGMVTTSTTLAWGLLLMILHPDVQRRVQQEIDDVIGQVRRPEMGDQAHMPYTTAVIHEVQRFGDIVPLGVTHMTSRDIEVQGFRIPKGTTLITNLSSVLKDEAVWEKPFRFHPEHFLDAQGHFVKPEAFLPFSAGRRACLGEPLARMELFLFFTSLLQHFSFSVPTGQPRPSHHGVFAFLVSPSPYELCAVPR
Ubiquitin carboxyl-terminal hydrolase 1 (Homo sapiens), sequence (O94782 whole entry, looked up): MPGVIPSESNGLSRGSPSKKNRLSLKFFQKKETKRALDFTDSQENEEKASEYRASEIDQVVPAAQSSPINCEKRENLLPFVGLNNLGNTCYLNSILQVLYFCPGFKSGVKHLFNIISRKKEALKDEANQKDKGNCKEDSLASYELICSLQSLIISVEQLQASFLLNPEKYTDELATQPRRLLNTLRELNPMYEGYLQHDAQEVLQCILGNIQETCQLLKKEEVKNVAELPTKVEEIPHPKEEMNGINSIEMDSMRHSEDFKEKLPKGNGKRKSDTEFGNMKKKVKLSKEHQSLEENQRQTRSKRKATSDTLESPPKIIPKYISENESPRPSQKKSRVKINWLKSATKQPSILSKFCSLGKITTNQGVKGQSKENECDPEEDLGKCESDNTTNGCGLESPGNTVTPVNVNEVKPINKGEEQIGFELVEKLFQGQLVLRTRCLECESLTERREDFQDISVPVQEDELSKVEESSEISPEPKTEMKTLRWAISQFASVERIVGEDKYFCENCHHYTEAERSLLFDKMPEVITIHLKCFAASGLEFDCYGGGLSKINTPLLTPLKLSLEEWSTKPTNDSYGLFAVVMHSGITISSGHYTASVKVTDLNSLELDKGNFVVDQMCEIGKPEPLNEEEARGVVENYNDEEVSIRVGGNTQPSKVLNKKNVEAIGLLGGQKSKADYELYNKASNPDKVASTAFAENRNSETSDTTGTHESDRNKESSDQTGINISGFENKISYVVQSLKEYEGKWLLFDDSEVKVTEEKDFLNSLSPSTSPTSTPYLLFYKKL

As to `CC(C)CN1CCC2(CC1)CCN(C(=O)c1csnn1)CC2`, the Potency in experiment [1] is > 11.4 µM (inactive); in experiment [6], > 46 µM (inactive). The activity change, negative = inhibition in experiment [2] was -3.75% (inactive); in experiment [4] it was -21.7% (inactive); in experiment [9], -1.92% (inactive). For the same compound, the Potency result in [3], in [8] and in experiment [10] was “inactive” throughout. For the same compound, the activity, negative = inhibition in [5] was -16.4% (inactive). The result in experiment [7] was inactive. Further, the max response is -3.14% in [9] (setting [20]) and -1.99% in experiment [9] (setting [21]).
On to `CS(=O)(=O)N1CCC[C@@]2(CCN(C(=O)Nc3ccccc3)C2)C1`, for which the Potency was > 11.4 µM (inactive) in experiment [1] and > 46 µM (inactive) in experiment [6]. For the same compound, the activity change, negative = inhibition in [2] was -1.88% (inactive); in experiment [4] it was 17.3% (inactive); in experiment [9] it was 0.904% (inactive). The Potency entry in experiment [3] and in [10] was “inactive” each time. Also, the activity, negative = inhibition in experiment [5] is -10.3% (inactive). Besides, the compound was called inactive in experiment [7]. In addition, the max response in experiment [9] (setting [20]) was 16.4%; in [9] (setting [21]), 17.6%.
As for `COc1ccccc1-c1nccc(NCc2cnc(C)cn2)n1`, the Potency was > 11.4 µM (inactive) in experiment [1], 12.6 µM (active) in experiment [3] and > 46 µM (inactive) in experiment [6]. The activity change, negative = inhibition in experiment [2] was 6.33% (inactive); in experiment [4], 2.9% (inactive); in [9] it was 11.7% (inactive). For the same compound, the activity, negative = inhibition in [5] is 18.3% (inactive). The compound was called inactive in [7], in experiment [12] and in experiment [14]. Besides, the Potency entry in experiment [8], in experiment [11], in experiment [15] and in experiment [10] was “inactive” throughout. Further, the activation in experiment [13] is 3.22% (inactive). Moreover, the max response in [9] (setting [20]) stood at 16.8%; in experiment [9] (setting [21]), 27.7%.
`COc1ncc2nc(-c3cccc(C#N)c3)c(=O)n(CCC#N)c2n1`: the Potency in [1] was > 11.4 µM (inactive); in experiment [3], 20 µM (active); in [16] it was > 9.22 µM (inactive); in [6], > 46 µM (inactive). For the same compound, the results for the activity change, negative = inhibition in experiment [2], in [4] and in [9] were -2.26% (inactive), -6.7% (inactive) and 3.8% (inactive), respectively. Further, the activity, negative = inhibition in experiment [5] is -3.36% (inactive). In addition, the outcome in [7] was inactive. Further, the Potency entry in experiment [8], in experiment [11] and in [10] was “inactive” in each case. Besides, the activation in experiment [13] is -3.76% (inactive). Also, the max response stood at 14.2% in experiment [9] (setting [20]) and 20.3% in experiment [9] (setting [21]).
In the case of `Cc1cccc(CNc2ncncc2-c2ccc3c(c2)OCO3)c1`, the Potency in experiment [1] was > 11.4 µM (inactive); in [3], 0.126 µM (active); in [16], > 46 µM (inactive); in [6], > 46 µM (inactive); in [17] it was 0.251 µM (active); in experiment [18] it was 6.31 µM (active). Also, the Potency in experiment [19] was 0.501 µM (active). In addition, the figures for the activity change, negative = inhibition in experiment [2], in experiment [4] and in [9] were -0.728% (inactive), -2.79% (inactive) and 12.7% (inactive), respectively. Moreover, in [5], the activity, negative = inhibition was -19.6% (inactive). Further, the outcome in experiment [7], in experiment [12] and in [14] was inactive. Also, the Potency entry in experiment [11] and in experiment [10] was “inactive” in each case. For the same compound, the activation in [13] was -16.9% (inactive). Also, the max response came out at 7.25% in experiment [9] (setting [20]) and 23.1% in experiment [9] (setting [21]).
